The source of these data is PubChem BioAssay (EPA / NIEHS).

Structures are written as SMILES. Active and inactive are the calls of the source. How the source made its calls: active means hit-call score of the fitted dose curve at least 0.9, where 1 is the maximum; inactive means score below 0.9.

The AC50 is the concentration at which the activity in the assay is half-maximal.

Read-out in the first assay: Glutathione S-Transferase (GSTA2), GSTA2 (gene 2939)
The assay can be described thus: LTEA_HepaRG_GSTA2: Life Technologies and Expression Analysis (LTEA) Assay for Glutathione S-Transferase (GSTA2) using HepaRG (AID 2283497). As to conditions: mRNA level, 48 h; actives raise or lower the signal. The method in brief: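 Differentiated human HepaRG cells were exposed in duplicate for 48 h in serum-free induction medium, 8 points from 100 uM top in half-log steps, 0.5% DMSO. GSTA2 mRNA was measured by TaqMan qRT-PCR, normalized to ACTB, GAPDH and POLR2A; bidirectional fit versus DMSO.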
As to `C=CC(=O)NCNC(=O)C=C`, the AC50 is 12.7 µM (active).

In the case of `C1CC2OC2CC1C1CO1` (centres undefined), the outcome was inactive.

On to `O=C(NC(=O)c1c(F)cccc1F)Nc1cc(Cl)c(OC(F)(F)C(F)F)c(Cl)c1`, for which the compound was called inactive.

As to `O=C(NC(=O)c1cc(F)c(F)cc1Cl)Nc1cc(F)ccc1N1CCC(C(=O)O)CC1`, the outcome was inactive.

`ClC(Cl)=C(c1ccc(Cl)cc1)c1ccc(Cl)cc1`: the result was inactive.

For the compound `CCC(C)(c1ccc(O)cc1)c1ccc(O)cc1`, the outcome was inactive.

Consider `COS(=O)(=O)OC`, for which the call was inactive.

Regarding `N#Cc1ccc(N(CC(N)=O)CC(F)(F)F)cc1C(F)(F)F`, the compound was called inactive.

On to `CCC(=O)O[C@H]1CC[C@H]2[C@@H]3CCC4=CC(=O)CC[C@]4(C)[C@H]3CC[C@]12C`, for which the compound was called inactive.

Regarding `CCCCCCCCOC(=O)c1ccccc1C(=O)OCCCCCCCC`, the result was inactive.

Read-out in a further assay: Glutamate-cysteine ligase catalytic (GCLC), GCLC (gene 2729)
The assay can be described thus: LTEA_HepaRG_GCLC: Life Technologies and Expression Analysis (LTEA) Assay for Glutamate-cysteine ligase catalytic (GCLC) using HepaRG (AID 2283498). To be noted: mRNA level, 48 h; actives raise or lower the signal. The gist of the method: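 Differentiated HepaRG cells exposed 48 h in serum-free induction medium, eight-point half-log series topping at 100 uM in 0.5% DMSO, duplicates. GCLC mRNA by qRT-PCR normalized to ACTB, GAPDH and POLR2A, fitted bidirectionally versus DMSO.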
With `CC(C)(O)C(=O)Nc1ccc([N+](=O)[O-])c(C(F)(F)F)c1`, the call was inactive.

Regarding `CCC(C)(CC)c1cc(NC(=O)c2c(OC)cccc2OC)on1`, the AC50 was 63.8 µM (active).

On to `Cc1ccccc1O`, for which the result was inactive.

As to `CN(C)CCO`, the result was inactive.

Regarding `Cc1ccccc1CO[C@@H]1C[C@@]2(C(C)C)CC[C@]1(C)O2`, the compound was called inactive.

Consider `Cc1cc(-c2ccc(N)c(C)c2)ccc1N`, for which the compound was called inactive.

Regarding `c1cc2ccc3cccc4ccc(c1)c2c34`, the result was inactive.

`Oc1c(Cl)c(Cl)c(Cl)c(Cl)c1Cl`: the AC50 was 1.97 µM (active).

Take `O=NN(c1ccccc1)c1ccccc1`: the result was inactive.

Turning to `Clc1ccc(C(c2ccccc2Cl)C(Cl)(Cl)Cl)cc1` (centres undefined), the call was inactive.

As for `NS(=O)(=O)C(F)(F)C(F)(F)C(F)(F)C(F)(F)C(F)(F)C(F)(F)C(F)(F)C(F)(F)F`, the AC50 was 5.02 µM (active).

For the compound `O=S(=O)(O)C(F)(F)C(F)(F)C(F)(F)C(F)(F)F`, the result was inactive.

`Nc1ccc(-c2ccc(N)cc2)cc1`: the compound was called inactive.

For `C=CC(N)=O`, the result was inactive.

In the case of `CCOCCOC(C)=O`, the call was inactive.

For `O=C(O)C(F)(F)C(F)(F)C(F)(F)C(F)(F)C(F)(F)C(F)(F)C(F)(F)C(F)(F)F`, the AC50 was 75.3 µM (active).

Turning to `CCCCCCCCCc1ccc(O)cc1`, the result was inactive.

In the case of `CO/C=C(/C(=O)OC)c1ccccc1COc1cccc(C(F)(F)F)n1`, the call was inactive.

For the compound `ClC1=C(Cl)[C@]2(Cl)[C@@H]3[C@@H]4C[C@@H]([C@H]5O[C@@H]45)[C@@H]3[C@@]1(Cl)C2(Cl)Cl`, the call was inactive.

As for `Cc1ccccc1[N+](=O)[O-]`, the compound was classed as inactive.

`Oc1ccc(Cl)cc1Cl`: the call was inactive.

Regarding `Clc1ccc(C(Cl)(Cl)Cl)cc1`, the call was inactive.

As to `C=CC(=O)NCNC(=O)C=C`, the call was inactive.

With `C1CC2OC2CC1C1CO1` (centres undefined), the compound was classed as inactive.

With `O=C(NC(=O)c1c(F)cccc1F)Nc1cc(Cl)c(OC(F)(F)C(F)F)c(Cl)c1`, the result was inactive.

In the case of `O=C(NC(=O)c1cc(F)c(F)cc1Cl)Nc1cc(F)ccc1N1CCC(C(=O)O)CC1`, the call was inactive.

`ClC(Cl)=C(c1ccc(Cl)cc1)c1ccc(Cl)cc1`: the compound was called inactive.

As to `CCC(C)(c1ccc(O)cc1)c1ccc(O)cc1`, the call was inactive.

`COS(=O)(=O)OC`: the call was inactive.

Consider `N#Cc1ccc(N(CC(N)=O)CC(F)(F)F)cc1C(F)(F)F`, for which the compound was called inactive.

Regarding `CCC(=O)O[C@H]1CC[C@H]2[C@@H]3CCC4=CC(=O)CC[C@]4(C)[C@H]3CC[C@]12C`, the compound was called inactive.

Turning to `CCCCCCCCOC(=O)c1ccccc1C(=O)OCCCCCCCC`, the compound was classed as inactive.

Read-out in the next assay: growth arrest and DNA damage 45 (GADD45G), GADD45G (gene 10912)
The assay can be described thus: LTEA_HepaRG_GADD45G: Life Technologies and Expression Analysis (LTEA) Assay for growth arrest and DNA damage 45 (GADD45G) using HepaRG (AID 2283499). As to conditions: mRNA level, 48 h; actives raise or lower the signal. The gist of the method: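 GADD45G transcript level by qRT-PCR (housekeeping-normalized: ACTB, GAPDH, POLR2A) after 48 h chemical treatment of a single HepaRG lot in serum-free induction medium; eight-point half-log series up to 100 uM in 0.5% DMSO, duplicates, up- or down-regulation scored.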
Turning to `CC(C)(O)C(=O)Nc1ccc([N+](=O)[O-])c(C(F)(F)F)c1`, the result was inactive.

For the compound `CCC(C)(CC)c1cc(NC(=O)c2c(OC)cccc2OC)on1`, the half-maximal activity concentration (AC50) was 80.1 µM (active).

For `Cc1ccccc1O`, the compound was classed as inactive.

As to `CN(C)CCO`, the result was inactive.

For the compound `Cc1ccccc1CO[C@@H]1C[C@@]2(C(C)C)CC[C@]1(C)O2`, the compound was called inactive.

Regarding `Cc1cc(-c2ccc(N)c(C)c2)ccc1N`, the concentration at half-maximal activity (AC50) was 26 µM (active).

`c1cc2ccc3cccc4ccc(c1)c2c34`: the outcome was inactive.

On to `Oc1c(Cl)c(Cl)c(Cl)c(Cl)c1Cl`, for which the concentration at half-maximal activity (AC50) is 12.6 µM (active).

`O=NN(c1ccccc1)c1ccccc1`: the call was inactive.

Regarding `Clc1ccc(C(c2ccccc2Cl)C(Cl)(Cl)Cl)cc1` (centres undefined), the AC50 was 90 µM (active).

In the case of `NS(=O)(=O)C(F)(F)C(F)(F)C(F)(F)C(F)(F)C(F)(F)C(F)(F)C(F)(F)C(F)(F)F`, the AC50 is 50 µM (active).

Take `O=S(=O)(O)C(F)(F)C(F)(F)C(F)(F)C(F)(F)F`: the outcome was inactive.

For `Nc1ccc(-c2ccc(N)cc2)cc1`, the call was inactive.

Regarding `C=CC(N)=O`, the call was inactive.

Turning to `CCOCCOC(C)=O`, the result was inactive.

With `O=C(O)C(F)(F)C(F)(F)C(F)(F)C(F)(F)C(F)(F)C(F)(F)C(F)(F)C(F)(F)F`, the AC50 is 85.6 µM (active).

Consider `CCCCCCCCCc1ccc(O)cc1`, for which the outcome was inactive.

With `CO/C=C(/C(=O)OC)c1ccccc1COc1cccc(C(F)(F)F)n1`, the AC50 was 6.56 µM (active).

For `ClC1=C(Cl)[C@]2(Cl)[C@@H]3[C@@H]4C[C@@H]([C@H]5O[C@@H]45)[C@@H]3[C@@]1(Cl)C2(Cl)Cl`, the call was inactive.

`Cc1ccccc1[N+](=O)[O-]`: the compound was called inactive.

As for `Oc1ccc(Cl)cc1Cl`, the result was inactive.

As to `Clc1ccc(C(Cl)(Cl)Cl)cc1`, the call was inactive.

For `C=CC(=O)NCNC(=O)C=C`, the result was inactive.

Consider `C1CC2OC2CC1C1CO1` (centres undefined), for which the outcome was inactive.

On to `O=C(NC(=O)c1c(F)cccc1F)Nc1cc(Cl)c(OC(F)(F)C(F)F)c(Cl)c1`, for which the call was inactive.

On to `O=C(NC(=O)c1cc(F)c(F)cc1Cl)Nc1cc(F)ccc1N1CCC(C(=O)O)CC1`, for which the result was inactive.

`ClC(Cl)=C(c1ccc(Cl)cc1)c1ccc(Cl)cc1`: the call was inactive.

As to `CCC(C)(c1ccc(O)cc1)c1ccc(O)cc1`, the outcome was inactive.

For the compound `COS(=O)(=O)OC`, the outcome was inactive.

Consider `N#Cc1ccc(N(CC(N)=O)CC(F)(F)F)cc1C(F)(F)F`, for which the compound was classed as inactive.

Regarding `CCC(=O)O[C@H]1CC[C@H]2[C@@H]3CCC4=CC(=O)CC[C@]4(C)[C@H]3CC[C@]12C`, the outcome was inactive.

As to `CCCCCCCCOC(=O)c1ccccc1C(=O)OCCCCCCCC`, the compound was called inactive.
